Source: article PMC5540273 (PLoS ONE, 2017)

How the values were obtained:
Conditions in all cases: concentration: 1 μM, replicates: in singlicate; n = 1
MST1R = tested on: MST1R
MST1 = tested on: T1, MST1
T1 construct: gene STK4

MST2 = tested on: T2, MST2
T2 construct: gene STK3

MST3 = tested on: T3, MST3
T3 construct: gene STK24

MST4 = tested on: MST4
MTOR = tested on: MTOR
MUSK = tested on: MUSK
MYLK2 = tested on: MYLK2
MYLK4 = tested on: MYLK4
MYLK = tested on: MYLK
MYO3A = tested on: MYO3A
MYO3B = tested on: MYO3B
NDR1 = tested on: T4, NDR1
T4 construct: gene STK38

NDR2 = tested on: NDR2
NEK10 = tested on: NEK10
NEK11 = tested on: NEK11
NEK1 = tested on: NEK1
NEK2 = tested on: NEK2
NEK3 = tested on: NEK3
NEK4 = tested on: NEK4
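Also: KINOMEscan kinase panel screen.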

Structure (SMILES)	%Inh (MST1R) [%]	%Inh (MST1) [%]	%Inh (MST2) [%]	%Inh (MST3) [%]	%Inh (MST4) [%]	%Inh (MTOR) [%]	%Inh (MUSK) [%]	%Inh (MYLK2) [%]	%Inh (MYLK4) [%]	%Inh (MYLK) [%]	%Inh (MYO3A) [%]	%Inh (MYO3B) [%]	%Inh (NDR1) [%]	%Inh (NDR2) [%]	%Inh (NEK10) [%]	%Inh (NEK11) [%]	%Inh (NEK1) [%]	%Inh (NEK2) [%]	%Inh (NEK3) [%]	%Inh (NEK4) [%]
O=C1NC(=O)C(c2ccc(Cl)cc2)=C1Nc1ccc(O)cc1 [SB-340867]	0	0	0	0	0	0	0	0	3	11	0	0	14	12	0	0	0	0	0	0
Cn1cnc2c(N)ncnc21 [SKF-97623]	0	0	24	0	0	4	0	0	0	0	2	15	0	3	0	0	0	0	19	0
COc1ccc(Nc2nccc(NCCNC(=O)Nc3cc(C)ccc3C)n2)cc1 [GSK1379899]	15	8	0	0	0	0	0	14	0	0	0	0	0	0	2	11	0	0	0	4
Cc1cnc(N)c(/C=C/c2cncc(C(=O)NCCc3ccc(Cl)cc3Cl)c2)c1.Cl [GSK190937]	29	0	0	5	0	6	0	0	62	20	6	0	21	21	13	0	5	10	0	0
COc1ccc(-c2coc3ccc(-c4nnc(C)o4)cc23)cc1	0	0	0	0	0	5	4	18	14	0	0	12	8	9	47	0	0	0	21	17
CC(C)c1cc(-c2ccc3c(N)n[nH]c3c2)nc(N)n1 [GSK2250882]	3	0	0	8	0	11	0	23	39	26	9	0	17	0	8	0	0	0	0	0
NS(=O)(=O)c1cccc(N/C=C2\C(=O)Nc3ccc(S(=O)(=O)Cc4c(Cl)cccc4Cl)cc32)c1 [GSK398099]	17	0	1	0	0	11	7	0	1	18	14	0	0	0	0	0	10	21	10	0
Fc1ccc(-c2nn3cccc(F)c3c2-c2ccncc2)cc1 [GW475620]	18	30	0	0	0	20	11	0	0	14	0	7	0	0	1	0	0	0	0	0
c1ccc(-c2ccnc3[nH]ccc23)cc1 [SB-693578]	9	3	4	0	0	29	0	0	0	12	36	0	1	12	30	0	0	74	19	0
Cc1cccc2c(-c3ccncn3)c(-c3ccc(F)cc3)nn12 [GW515532]	26	7	0	15	0	9	12	0	0	0	0	0	0	0	0	0	0	23	0	0
O=C1NC(=O)C(c2ccc(Cl)cc2)=C1Nc1cccc(Cl)c1 [SB-317651]	9	6	43	13	0	8	7	30	0	0	5	8	12	0	0	0	0	0	16	0
Cc1c(Cn2c(C)c(C)n3c(=O)cc(N4CCOCC4)nc23)cccc1C(F)(F)F [GSK2328680]	12	2	0	6	0	32	45	7	0	14	0	0	0	2	0	5	0	8	0	19
Cc1ccc(NC(=O)Nc2ccccc2)cc1-c1ccc(C(=O)Nc2ccncc2)cc1 [GSK1398471]	29	0	0	0	0	0	4	0	3	20	0	0	24	0	10	0	15	0	0	0
Nc1cccc(-c2ccc3c(N)n[nH]c3c2)n1 [GSK2192730]	33	0	21	9	0	15	4	90	72	34	15	0	23	0	0	0	18	7	9	0
CCn1c(-c2ccccc2)nc2cnccc21 [SB-733416]	11	27	6	0	0	31	16	0	2	0	28	0	0	0	17	5	0	0	9	35
CC[C@@H]1CO[C@H](C(=O)Nc2ccccc2)CN1c1cc(-c2ccc3c(N)n[nH]c3c2)nc(NC)n1 [GSK2376236]	26	0	10	0	0	9	2	8	10	22	19	0	0	5	0	0	0	10	4	0
Cc1ccc(NC(=O)c2ccc(Cl)cc2)cc1-c1ccc(C(=O)Nc2ccncc2)cc1 [GSK1398467]	28	9	0	4	0	0	2	0	0	2	16	0	0	0	0	0	0	5	15	0
CNc1nc(-c2ccc3c(N)n[nH]c3c2)cc(N2C[C@@H](C(=O)NC3CCCCC3)OC[C@H]2C)n1 [GSK2375584]	30	0	0	18	0	0	16	0	0	18	35	0	29	28	9	0	2	0	11	0
COc1ccc(Nc2nccc(-c3ccc(NC(=O)c4cc5cc(F)ccc5[nH]4)cc3)n2)cc1 [GSK1229496]	7	0	0	0	0	20	0	0	28	6	0	0	7	2	0	17	0	0	0	0
CS(=O)(=O)CCNCc1nc(-c2ccc3ncnc(Nc4ccc5c(cnn5Cc5ccccc5)c4)c3c2)cs1.Cl.Cl [GW569716]	10	3	0	0	0	17	0	0	10	0	34	0	8	0	16	29	0	0	2	3
Nc1nccc(-c2c(-c3ccc(F)cc3)ncn2C2CCN(Cc3ccccc3)CC2)n1 [SB-219980]	0	17	8	0	0	23	0	0	0	0	0	24	39	16	0	0	0	0	0	0
